{"source": "PubChem BioAssay (NCI)", "key": {"[1]": {"assay": "NCI Yeast Anticancer Drug Screen. Data for the rad52 strain (AID 147);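 note: 0% = growth of vehicle-treated control cultures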", "conditions": "S. cerevisiae rad52 mutant growth inhibition, hits give high values", "method_in_brief": "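Inhibition of yeast growth, referenced to vehicle controls, was the measured output for a strain with defective DNA damage repair.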"}, "[2]": {"assay": "NCI Yeast Anticancer Drug Screen. Data for the wt1 strain (AID 149);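 note: 0% = growth of vehicle-treated wt1 cultures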", "conditions": "S. cerevisiae wt1 strain (SPY 50644) growth inhibition, hits give high values", "method_in_brief": "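The wt1 strain was treated with compounds, and growth was compared with vehicle-treated cultures to give inhibition.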"}, "[3]": {"assay": "NCI Yeast Anticancer Drug Screen. Data for the rad50EPP+ strain (AID 151);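 note: 0% = growth of vehicle-treated control cultures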", "conditions": "S. cerevisiae rad50 mutant strain, hits give high values", "method_in_brief": "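Genetically defined yeast (rad50EPP+, DNA damage repair alteration) is grown with compound, and inhibition of growth is expressed relative to vehicle-treated controls.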"}, "[4]": {"assay": "NCI Yeast Anticancer Drug Screen. Data for the rad50 strain (AID 155);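 note: 0% = growth of vehicle-only cultures of the same strain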", "conditions": "S. cerevisiae rad50 strain growth inhibition, hits give high values", "method_in_brief": "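Cells are treated with compound, grown, and their growth is then scored against vehicle-only cultures of the same repair-deficient yeast strain.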"}, "[5]": {"assay": "NCI Yeast Anticancer Drug Screen. Data for the mec2-1 strain (AID 157)", "conditions": "S. cerevisiae mec2-1 strain, hits give high values", "method_in_brief": "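Each compound was tested on mec2-1 yeast, a strain altered in DNA damage repair or cell cycle control. Growth inhibition is reported relative to vehicle.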"}, "[6]": {"assay": "NCI Yeast Anticancer Drug Screen. Data for the rad14 strain (AID 159);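 note: 0% = growth of vehicle-treated control cultures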", "conditions": "S. cerevisiae rad14 strain growth inhibition, hits give high values", "method_in_brief": "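Readout: yeast growth inhibition, referenced to vehicle-only cultures. Strain bears a defined alteration in DNA damage repair.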"}, "[7]": {"assay": "NCI Yeast Anticancer Drug Screen. Data for the sgs1 mgt1 strain (AID 161);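 note: 0% = growth of cultures given vehicle only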", "conditions": "S. cerevisiae sgs1 mgt1 strain, hits give high values", "method_in_brief": "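Mutant yeast exposed to compound; growth scored against vehicle-only wells.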"}, "[8]": {"assay": "NCI Yeast Anticancer Drug Screen. Data for the CLN2oe strain (AID 163);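 note: 0% = growth of vehicle-only control cultures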", "conditions": "S. cerevisiae CLN2oe strain, hits give high values", "method_in_brief": "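First, the altered yeast strain was treated with each compound; second, its growth was measured; finally, inhibition was derived by comparison with vehicle controls.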"}, "[9]": {"assay": "NCI Yeast Anticancer Drug Screen. Data for the cln2 rad14 strain (AID 165);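 note: 0% = growth equal to vehicle treated cultures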", "conditions": "S. cerevisiae cln2 rad14 strain, hits give high values", "method_in_brief": "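Test compounds were added to cln2 rad14 yeast cultures; inhibition of growth was then determined by comparison with vehicle treatment.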"}, "[10]": {"assay": "NCI Yeast Anticancer Drug Screen. Data for the bub3 strain (AID 167)", "conditions": "S. cerevisiae bub3 mutant strain, hits give high values", "method_in_brief": "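Part of a panel of yeast mutants defective in DNA damage repair or cell cycle regulation. Each strain is grown with compound, and inhibition is calculated relative to solvent-treated cultures.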"}, "[11]": {"assay": "NCI Yeast Anticancer Drug Screen. Data for the wt2 strain (AID 169);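 note: 0% = growth of vehicle-treated yeast cultures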", "conditions": "S. cerevisiae wt2 strain growth inhibition, hits give high values", "method_in_brief": "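The panel's yeast strains carry defined changes in DNA repair or cell cycle genes. Each strain is grown with compound, and growth loss is scored relative to vehicle.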"}, "[12]": {"assay": "NCI Yeast Anticancer Drug Screen. Data for the mlh1 strain (AID 171);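 note: 0% = growth of vehicle-treated control cultures of the same strain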", "conditions": "S. cerevisiae mlh1 strain growth inhibition, hits give high values", "method_in_brief": "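Inhibition values reflect reduced yeast growth in the presence of compound, referenced to vehicle controls, using a strain chosen for its alteration in DNA repair or cell cycle control.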"}, "[13]": {"assay": "NCI Yeast Anticancer Drug Screen. Data for the sgs1 strain (AID 173);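 note: 0% = growth of vehicle-only control cultures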", "conditions": "S. cerevisiae sgs1 mutant, hits give high values", "method_in_brief": "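Vehicle-treated cultures served as reference for growth inhibition of a yeast strain altered in DNA damage repair or cell cycle control after compound exposure.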"}, "[14]": {"assay": "NCI Yeast Anticancer Drug Screen. Data for the mlh1 rad18 strain (AID 175)", "conditions": "S. cerevisiae mlh1 rad18 strain growth inhibition, hits give high values", "method_in_brief": "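Inhibition values reflect reduced growth of mutant yeast versus vehicle-treated controls following compound exposure; the mutations affect DNA damage repair.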"}, "[15]": {"assay": "NCI Yeast Anticancer Drug Screen. Data for the rad18 strain (AID 177)", "conditions": "S. cerevisiae rad18 mutant growth inhibition, hits give high values", "method_in_brief": "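Steps: expose repair-mutant yeast to compound; measure growth; express as inhibition relative to vehicle control.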"}, "[16]": {"conditions": "at 5.0 µM (retest, dose inferred, filed as 0.5)"}, "[17]": {"conditions": "at 50.0 µM (retest, dose inferred, filed as 5.0)"}}, "note": "About 79,000 compounds went through this panel and 15% of them were active in at least one assay; those are over-represented in the sample as a whole. A number with no mark means an inactive call. Active and inactive are the calls of the source. Cut-off read from the data, not from the text of the source: active = growth inhibition above about 70%; inactive = the rest."}
{"compound": "Clc1c(Cl)c(Cl)c2n[nH]nc2c1Cl", "values": [{"measurement": "growth inhibition", "setting": "[1]; at 1.2 µM", "result": -30, "unit": "%"}, {"measurement": "growth inhibition", "setting": "[1]; at 3.7 µM", "result": -11, "unit": "%"}, {"measurement": "growth inhibition", "setting": "[1]; at 11.0 µM", "result": -20, "unit": "%"}, {"measurement": "growth inhibition", "setting": "[1]; at 33.0 µM", "result": -12, "unit": "%"}, {"measurement": "growth inhibition", "setting": "[1]; at 100.0 µM", "result": 65, "unit": "%"}, {"measurement": "growth inhibition", "setting": "[2]; at 1.2 µM", "result": -23, "unit": "%"}, {"measurement": "growth inhibition", "setting": "[2]; at 3.7 µM", "result": -16, "unit": "%"}, {"measurement": "growth inhibition", "setting": "[2]; at 11.0 µM", "result": -9, "unit": "%"}, {"measurement": "growth inhibition", "setting": "[2]; at 33.0 µM", "result": 14, "unit": "%"}, {"measurement": "growth inhibition", "setting": "[2]; at 100.0 µM", "result": "87% (active)"}, {"measurement": "growth inhibition", "setting": "[3]; at 1.2 µM", "result": -62, "unit": "%"}, {"measurement": "growth inhibition", "setting": "[3]; at 3.7 µM", "result": -51, "unit": "%"}, {"measurement": "growth inhibition", "setting": "[3]; at 11.0 µM", "result": -28, "unit": "%"}, {"measurement": "growth inhibition", "setting": "[3]; at 33.0 µM", "result": 18, "unit": "%"}, {"measurement": "growth inhibition", "setting": "[3]; at 100.0 µM", "result": 20, "unit": "%"}, {"measurement": "growth inhibition", "setting": "[4]; at 1.2 µM", "result": -13, "unit": "%"}, {"measurement": "growth inhibition", "setting": "[4]; at 3.7 µM", "result": -21, "unit": "%"}, {"measurement": "growth inhibition", "setting": "[4]; [16]", "result": "100% (active)"}, {"measurement": "growth inhibition", "setting": "[4]; at 11.0 µM", "result": -9, "unit": "%"}, {"measurement": "growth inhibition", "setting": "[4]; at 33.0 µM", "result": 14, "unit": "%"}, {"measurement": "growth inhibition", "setting": "[4]; [17]", "result": "100% (active)"}, {"measurement": "growth inhibition", "setting": "[4]; at 50.0 µM", "result": 60.1, "unit": "%"}, {"measurement": "growth inhibition", "setting": "[4]; at 100.0 µM", "result": "75% (active)"}, {"measurement": "growth inhibition", "setting": "[5]; at 1.2 µM", "result": -6, "unit": "%"}, {"measurement": "growth inhibition", "setting": "[5]; at 3.7 µM", "result": -20, "unit": "%"}, {"measurement": "growth inhibition", "setting": "[5]; [16]", "result": "100% (active)"}, {"measurement": "growth inhibition", "setting": "[5]; at 11.0 µM", "result": -21, "unit": "%"}, {"measurement": "growth inhibition", "setting": "[5]; at 33.0 µM", "result": 9, "unit": "%"}, {"measurement": "growth inhibition", "setting": "[5]; [17]", "result": "100% (active)"}, {"measurement": "growth inhibition", "setting": "[5]; at 50.0 µM", "result": 54.8, "unit": "%"}, {"measurement": "growth inhibition", "setting": "[5]; at 100.0 µM", "result": "82% (active)"}, {"measurement": "growth inhibition", "setting": "[6]; at 1.2 µM", "result": -9, "unit": "%"}, {"measurement": "growth inhibition", "setting": "[6]; at 3.7 µM", "result": -19, "unit": "%"}, {"measurement": "growth inhibition", "setting": "[6]; at 11.0 µM", "result": -9, "unit": "%"}, {"measurement": "growth inhibition", "setting": "[6]; at 33.0 µM", "result": 11, "unit": "%"}, {"measurement": "growth inhibition", "setting": "[6]; at 100.0 µM", "result": "94% (active)"}, {"measurement": "growth inhibition", "setting": "[7]; [16]", "result": -17, "unit": "%"}, {"measurement": "growth inhibition", "setting": "[7]; [17]", "result": "78% (active)"}, {"measurement": "growth inhibition", "setting": "[8]; at 1.2 µM", "result": -7, "unit": "%"}, {"measurement": "growth inhibition", "setting": "[8]; at 3.7 µM", "result": -10, "unit": "%"}, {"measurement": "growth inhibition", "setting": "[8]; at 11.0 µM", "result": 1, "unit": "%"}, {"measurement": "growth inhibition", "setting": "[8]; at 33.0 µM", "result": 21, "unit": "%"}, {"measurement": "growth inhibition", "setting": "[8]; at 100.0 µM", "result": "76% (active)"}, {"measurement": "growth inhibition", "setting": "[9]; [16]", "result": 57, "unit": "%"}, {"measurement": "growth inhibition", "setting": "[9]; [17]", "result": 57, "unit": "%"}, {"measurement": "growth inhibition", "setting": "[10]; at 1.2 µM", "result": -21, "unit": "%"}, {"measurement": "growth inhibition", "setting": "[10]; at 3.7 µM", "result": -18, "unit": "%"}, {"measurement": "growth inhibition", "setting": "[10]; [16]", "result": -11, "unit": "%"}, {"measurement": "growth inhibition", "setting": "[10]; at 11.0 µM", "result": -10, "unit": "%"}, {"measurement": "growth inhibition", "setting": "[10]; at 33.0 µM", "result": 15, "unit": "%"}, {"measurement": "growth inhibition", "setting": "[10]; [17]", "result": "73% (active)"}, {"measurement": "growth inhibition", "setting": "[10]; at 100.0 µM", "result": "87% (active)"}, {"measurement": "growth inhibition", "setting": "[11]; at 1.2 µM", "result": -24, "unit": "%"}, {"measurement": "growth inhibition", "setting": "[11]; at 3.7 µM", "result": -18, "unit": "%"}, {"measurement": "growth inhibition", "setting": "[11]; at 11.0 µM", "result": -7, "unit": "%"}, {"measurement": "growth inhibition", "setting": "[11]; at 33.0 µM", "result": -3, "unit": "%"}, {"measurement": "growth inhibition", "setting": "[11]; at 100.0 µM", "result": "94% (active)"}, {"measurement": "growth inhibition", "setting": "[12]; at 1.2 µM", "result": -59, "unit": "%"}, {"measurement": "growth inhibition", "setting": "[12]; at 3.7 µM", "result": -52, "unit": "%"}, {"measurement": "growth inhibition", "setting": "[12]; at 11.0 µM", "result": -33, "unit": "%"}, {"measurement": "growth inhibition", "setting": "[12]; at 33.0 µM", "result": 14, "unit": "%"}, {"measurement": "growth inhibition", "setting": "[12]; at 100.0 µM", "result": "75% (active)"}, {"measurement": "growth inhibition", "setting": "[13]; at 1.2 µM", "result": -40, "unit": "%"}, {"measurement": "growth inhibition", "setting": "[13]; at 3.7 µM", "result": -26, "unit": "%"}, {"measurement": "growth inhibition", "setting": "[13]; at 11.0 µM", "result": -12, "unit": "%"}, {"measurement": "growth inhibition", "setting": "[13]; at 33.0 µM", "result": 30, "unit": "%"}, {"measurement": "growth inhibition", "setting": "[13]; at 100.0 µM", "result": "91% (active)"}, {"measurement": "growth inhibition", "setting": "[14]; [16]", "result": "100% (active)"}, {"measurement": "growth inhibition", "setting": "[14]; [17]", "result": "100% (active)"}, {"measurement": "growth inhibition", "setting": "[14]; at 50.0 µM", "result": 37.5, "unit": "%"}, {"measurement": "growth inhibition", "setting": "[15]; at 1.2 µM", "result": -29, "unit": "%"}, {"measurement": "growth inhibition", "setting": "[15]; at 3.7 µM", "result": -38, "unit": "%"}, {"measurement": "growth inhibition", "setting": "[15]; at 11.0 µM", "result": -25, "unit": "%"}, {"measurement": "growth inhibition", "setting": "[15]; at 33.0 µM", "result": 4, "unit": "%"}, {"measurement": "growth inhibition", "setting": "[15]; at 100.0 µM", "result": 57, "unit": "%"}]}
